In PubChem BioAssay AID1304 (The Scripps Research Institute Molecular Screening Center, 2008):
Screen size: about 220,000 compounds; about 800 (0.36%) were called active. Cut-off read from the data, not from the text of the source: active = activation above about 33% (passing the limit was not always enough); inactive = the rest. For the sample, actives were picked, then their nearest neighbours and some compounds at random.

target: Neuropeptide Y receptor type 1 (Homo sapiens) (UniProt P25929); test: NPY-Y1 receptor potentiators or agonists, primary screen, cell-based (AID 1304); details: NPY-Y1 expressing cells, potentiator/agonist activation; at 3.6 µM; stronger effect = higher value;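 note: cells stimulated with NPY at EC10 then isoproterenol at EC100; 0% = low agonist plus stimulus and 100% = saturating agonist plus stimulus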
Sequence (P25929 whole entry, looked up): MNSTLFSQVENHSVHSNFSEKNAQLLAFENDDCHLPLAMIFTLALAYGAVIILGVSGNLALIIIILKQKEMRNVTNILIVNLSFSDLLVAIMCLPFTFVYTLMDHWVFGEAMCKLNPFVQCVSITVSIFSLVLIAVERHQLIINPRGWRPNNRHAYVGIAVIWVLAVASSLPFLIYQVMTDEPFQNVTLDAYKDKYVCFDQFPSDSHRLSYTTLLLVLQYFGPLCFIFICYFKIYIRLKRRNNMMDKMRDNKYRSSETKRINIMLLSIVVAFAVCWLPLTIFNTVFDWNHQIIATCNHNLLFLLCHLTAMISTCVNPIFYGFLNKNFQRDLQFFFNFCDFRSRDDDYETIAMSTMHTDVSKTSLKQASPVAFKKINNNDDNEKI

activation, active:
CN1C(=O)c2ccccc2C(C(=O)NCCCN2CCCC2)C1c1c[nH]c2ccccc12 (centres undefined) 51.1%
CN(C)Cc1c(O)ccc2occ(C(O)c3ccccc3)c12 (centres undefined) 105%
C#CCOCCOCCOCCNc1nc(N2CCN(C(=O)[C@H](CCCCN)n3cc([C@@H](N)C(C)CC)nn3)CC2)nc(N2CCN(C(=O)[C@H](Cc3ccc(O)cc3)n3cc([C@@H](N)C(C)CC)nn3)CC2)n1 (some centres undefined) 111%
CCn1c2ccccc2c2cc(NC(=O)Nc3ccc([N+](=O)[O-])cc3C)ccc21 45.6%
COC(=O)c1ccc(NC(=O)Nc2ccc(C)cc2)cc1 101%
COc1ccc(C(=O)C2CCCN(Cc3cccn3-c3ccccn3)C2)c(C)c1 (centres undefined) 79.6%
Cc1cccc(C)c1Nc1c(-c2ccccc2O)nc2ncccn12 80.8%
CC(CCc1ccccc1)NCC(O)c1cccc([N+](=O)[O-])c1 (centres undefined) 107%
N#Cc1ccc(C(=O)Nc2nc(-c3cccs3)c(C(=O)C(F)(F)F)s2)cc1 45.4%
Cc1ccccc1NCC(=O)N/N=C\c1ccc([N+](=O)[O-])s1 39.4%

activation, inactive:
C=CCOc1ccc(/C=C2\SC(=S)N(CCC(=O)O)C2=O)cc1 6.81%
Cc1ccccc1NC(=O)NNC(=O)OC(C)(C)C -4.21%
Cc1ccc(OCC(=O)c2cc(C)n(Cc3ccco3)c2C)c([N+](=O)[O-])n1 1.91%
CCS(=O)(=O)N1CCN(C(=O)c2cccs2)CC1 3.05%
Cc1ccc(C(=O)N2CCN(C(=O)N3CCOCC3)CC2)cc1 -5.88%
CC(C)(C)NC(=O)Cn1c(SCC(=O)Nc2nccs2)nc2ccccc21 -9.44%
CCCCNC(=O)Nc1c(C)cc(SC#N)cc1C -6.72%
O=C(NCc1ccccc1)C1=C[C@@H](c2ccc(C(F)(F)F)cc2)C[C@@H](OCc2ccc(CO)cc2)O1 -2.07%
CC(C)(C)CC(C)(C)NCC(O)COCCOc1ccc(Br)cc1 (centres undefined) -16.3%
Cc1nnsc1C(=O)N/N=C/c1ccccc1Cl -6.23%
CC1(C)CC(=O)C=C(N2CCOCC2)C1 11.6%
Cc1cnc(C(=O)OCC(=O)N2CCc3ccccc32)cn1 -19.3%
COc1ccccc1OCCNC(=O)c1cc([N+](=O)[O-])cc([N+](=O)[O-])c1 1.67%
CN(C)CCCN(C(=O)COc1ccccc1)c1nc2c(Cl)cccc2s1 -13.9%
CC1=NNC(=O)C1CCC(=O)N/N=C\c1cccc(Cl)c1 (centres undefined) 4.52%
COCCNC(=O)/C(C#N)=C/c1nc(N(C)C)n(-c2ccc(F)cc2)c1Cl 0.95%
CC1=C/C(=N\S(=O)(=O)c2ccccc2)C(C(C)C)=CC1=O 2.13%
C/C(Cc1ccccc1)=N\NC(=O)CNC(=O)c1ccccc1Cl -3%
Cc1ccc(NC(=O)Nc2cccc(C(F)(F)F)c2)nc1 1.1%
CCN(CC)CC(=O)c1c[nH]c2ccc(OC)cc12 -5.01%
Cc1ccc(C)c(NC(=O)CSc2nc3c(oc4ccccc43)c(=O)n2-c2ccccc2)c1 -11.9%
COC(=O)c1c(C(=O)OC)c2n(c1C)CCS2 -0.93%
O=C(Nc1ccc(Cl)cn1)c1ccc2c(c1)OCCO2 -6.11%
CCCCC(=O)Nc1cc(C)c2c(=O)oc3ccccc3c2n1 4.38%
S=c1[nH]nc(-c2cc(-c3ccsc3)n[nH]2)n1-c1ccccc1 -8.71%
O=C(CN1CCN(c2ccc(O)cc2)CC1)Nc1cc(S(=O)(=O)N2CCOCC2)ccc1Cl -5.24%
CC1CCCCC1NC(=O)CN1CCC(O)(c2ccc3c(c2)OCO3)CC1 (centres undefined) 3.89%
CC(=O)Nc1ccc(NC(=O)C(C)n2c3ccccc3c3nc(=O)cc(C)n32)cc1 (centres undefined) -7.92%
CCCOCC(O)CC(CC)C(=O)NNC(=S)Nc1ccccc1 (centres undefined) -8.03%
Nc1c(-c2cccc(Cl)c2)cnn1-c1cccc([N+](=O)[O-])c1 43.2%
Cc1nnc(SC(C(=O)c2ccccc2)c2ccccc2)[nH]c1=O (centres undefined) -19.4%
O=C(COc1ccc([N+](=O)[O-])cc1)Nc1ccc(N2CCCC2)cc1 -4.81%
O=C(Cc1cccc2ccccc12)NNC(=O)Nc1ccc(Cl)cc1 5.16%
CCC(=O)N1c2ccccc2NC2=C(C(=O)CCC2)C1c1ccco1 (centres undefined) 19.7%
CC(C)(O)C#Cc1ccc(C(=O)N2CCC(C(N)=O)(N3CCCCC3)CC2)cc1 4.73%
O=C(/C=C/c1cnc2ccccc2n1)NC1CCCCCC1 -3.45%
O=c1[nH]oc(O)c1-c1ncc(C(F)(F)F)cc1Cl 7.56%
O=C(CCn1ccc([N+](=O)[O-])n1)Nc1nccs1 7.17%
CSc1ccccc1C(=O)NCc1ccccc1 1.48%
O=C1c2cccc3cccc(c23)N1CN1CCN(c2ccccn2)CC1 11.2%
O=C(Nc1ccccc1)Nc1ccc(C(F)(F)F)cn1 5.1%
COc1ccc(C(=O)C2CCCN(Cc3ccc4nonc4c3)C2)c(C)c1 (centres undefined) -11.8%
O=C(c1cccc(S(=O)(=O)Nc2ccccc2Cl)c1)N1CCN(C(=O)c2ccco2)CC1 0.65%
CN(C)NC(=O)C(NC(=O)c1ccc(N)cc1)C12CC3CC(CC(C3)C1)C2 (centres undefined) 5.39%
CCOC(=O)c1cnc2ccc(F)cc2c1Nc1ccc2c(c1)OCCO2 -7.89%
CCOC(=O)c1c(C)nc2c(c1C)c(=O)oc1ccccc12 -22%
C/C(=N\NC(=O)c1ccc(CSc2nc(C)cc(C)n2)cc1)C1CCCCC1 1.93%
Cc1cc(Cl)ccc1NC(=S)NCCCN1CCCC1=O 3.39%
Cn1nc(C(F)(F)F)cc1C(=O)O -6.07%
